Here are results for 27 compounds from PubChem BioAssay (NCATS).

Records with an inconclusive call do not appear. A number with no mark means an inactive call. Activity calls are given as the source filed them. Calls come from the whole dose curve; as a rule, active = well fitted cell-killing curve with a large enough effect; inconclusive = small, poorly fitted or top-dose-only effect, or effect the other way; inactive = no such curve, though single readings can be large or run the other way.

Test [1] in a line: Viability qHTS for spleen associated tyrosine kinase inhibitor (SYKi) naive MV4-11 cells (AID 1963823). Note: nearly all actives have a fitted effect of over 40% in size. Summed up: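 SYKi-naive MV4-11 AML cells, 500 per well, were exposed to library compounds for 72 hr at 37 C, 5% CO2. Viability was then read by CellTiter-Glo luminescence after 10 min at room temperature.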
(qHTS replaces the single test concentration by a dilution series.)

Test [2] is described as follows: Viability qHTS for spleen associated tyrosine kinase inhibitor (SYKi) drug resistant MV4-11 cells (AID 1963824). Note: nearly all actives have a fitted effect of over 35% in size. The procedure, abridged: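 CellTiter-Glo luminescence, read 10 min after reagent addition, reports viability after a 72 hr compound exposure. Cells are an MV4-11 line made resistant to SYK inhibition, seeded at 500 per well onto compound-containing plates.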
Potency is the fitted concentration of half-maximal effect.

As for `COc1cc(C)c(C(=O)Oc2cc(C)c(C(=O)Oc3cc(C)c(C(=O)NC(C)C(=O)O)c(O)c3)c(O[C@@H]3O[C@H](CO)[C@@H](O)[C@H](O)[C@H]3OC(C)=O)c2)c(OC)c1` (some centres undefined), the Potency result in test [1] and in test [2] was “inactive” in each case.
On to `O=C1C[C@@H](c2ccc(O)cc2)Oc2cc(O)ccc21`, for which the Potency in test [1] is 11.6 µM (active); in test [2], 14.6 µM (active).
Taken in the same sequence, the figures for `CC1(C)C(=O)N2c3ccccc3C(O)(CC(C(=O)O)n3cnc4ccccc4c3=O)C2N1O` (centres undefined) were “inactive” and 0.252 µM (active).
The like results for `O=C(c1cc2c(cc1F)OC(c1ccc(F)cc1)(c1ccc(Cl)cc1Cl)O2)N1CCOCC1` (centres undefined) were, in that order, “inactive” and “inactive”.
Regarding `CC(C)c1ccc(CO)cc1O[C@@H]1O[C@H](CO)[C@@H](O)[C@H](O)[C@H]1O`, the Potency result in test [1] and in test [2] was “inactive” throughout.
As to `C/C(=C\CCC(C)C1=CCC2(C)OC3=C(CC12)C(=O)C(O)CC3)CO` (centres undefined), the Potency result in test [1] and in test [2] was “inactive” throughout.
Consider `CC(=O)CC(=O)Nc1ccc(Cl)c(C(F)(F)F)c1`, for which the figures for the Potency in test [1] and in test [2] were 9.2 µM (active) and 14.6 µM (active), respectively.
Taken in the same sequence, the figures for `C/C(=C\CCC(C)CCO)C(=O)OC[C@H]1O[C@@H](O[C@@H]2OC=C(C(=O)O)[C@H]3CC[C@](C)(O)[C@@H]23)C(O)[C@@H](O)C1O` (some centres undefined) were “inactive” and “inactive”.
The like results for `N#Cc1cnc2c(Cl)cc(NCc3cn(CCN4CCCCCC4)nn3)cc2c1Nc1ccc(F)c(Cl)c1` were, in that order, 9.2 µM (active) and 13 µM (active).
The like results for `C=C1CN(Cc2ccc(C(=O)Nc3ccccc3N)cc2)C(=O)c2ccccc21` were, in that order, 0.651 µM (active) and 0.517 µM (active).
Take `COc1c(F)cccc1C(=O)N1C[C@@H](C)CC[C@H]1CNc1ccc(Br)cn1`: the Potency in test [1] and in test [2] was 9.2 µM (active) throughout.
Take `Cc1cc2c(c(=O)o1)C=C1CC[C@H]([C@H](C)Cn3cnc(=N)c4[nH]cnc43)C[C@@H]1O2`: the Potency result in test [1] and in test [2] was “inactive” in each case.
On to `C=C(C(=O)O)C1CCC2(C)CCC(O)C(C)(O)C2C1` (centres undefined), for which the Potency result in test [1] and in test [2] was “inactive” in each case.
Regarding `CCNC(=O)[C@@H]1CCCN1C(=O)[C@H](CCCN=C(N)N)NC(=O)[C@H](CC(C)C)NC(=O)[C@@H](CC(C)C)NC(=O)[C@H](Cc1ccc(O)cc1)NC(=O)[C@H](CO)NC(=O)[C@H](Cc1c[nH]c2ccccc12)NC(=O)[C@H](Cc1cnc[nH]1)NC(=O)[C@@H]1CCC(=O)N1`, in test [1], the Potency entry is “inactive”. For the same compound, in test [2], the Potency is 7.09 µM (active).
Consider `O=C(c1ccc(F)c(F)c1Nc1ccc(I)cc1F)N1CC(O)(C2CCCCN2)C1` (centres undefined), for which the values for the Potency in test [1] and in test [2] were 0.184 µM (active) and 0.326 µM (active), respectively.
The like results for `O=C(Nc1nc2ccc([N+](=O)[O-])cc2s1)C1CCCCC1` were, in that order, 20.6 µM (active) and 18.4 µM (active).
Taken in the same sequence, the figures for `C=CC(=O)Nc1cc(Nc2nccc(-c3c[nH]c4ccccc34)n2)c(OC)cc1N(C)CCN(C)C` were 0.411 µM (active) and 0.58 µM (active).
The like results for `CC1=CC2=C(C)C(=O)[C@](C)(O)[C@H](O)C2=CO1` were, in that order, “inactive” and “inactive”.
On to `CC(C)(C)c1ccc(NC(=O)N2CCN(c3ncccc3Cl)CC2)cc1`, for which the Potency was 3.66 µM (active) in test [1] and 4.11 µM (active) in test [2].
Taken in the same sequence, the figures for `COC(=O)c1ccccc1O[C@@H]1O[C@H](CO[C@@H]2OC[C@@H](O)[C@H](O)[C@H]2O)[C@@H](O)[C@H](O)[C@H]1O` were “inactive” and “inactive”.
Turning to `O=C(Nc1ccn(Cc2c(F)cccc2C(F)(F)F)n1)c1c(F)cccc1F`, the viability (% of control) in test [1] was 72.8% [at 9.25 µM]. Besides, the viability, % of control in test [2] is 91.5% [at 9.25 µM].
As to `O=C(CCCCC1CCCCC1)N1CCC(c2cnc[nH]2)CC1`, the Potency in test [1] was 13 µM (active); in test [2], 8.2 µM (active).
Taken in the same sequence, the figures for `CC(=O)N[C@@H](Cc1c[nH]c2ccccc12)C(=O)N[C@@H](CCC(=O)O)C(=O)N[C@@H](Cc1cnc[nH]1)C(=O)N[C@@H](CC(=O)O)C(=O)Nc1ccc2c(C(F)(F)F)cc(=O)oc2c1` were “inactive” and “inactive”.
Taken in the same sequence, the figures for `Nc1c(-c2ccccc2)nc(Cl)c2c(O)n[nH]c(=O)c12` were “inactive” and “inactive”.
The like results for `CC1CCC2(C)C(CC(O)C(O)C23CO3)C1(C)CCC1=CC(O)OC1=O` (centres undefined) were, in that order, “inactive” and “inactive”.
Regarding `C[C@H](Oc1cc(-n2cnc3ccc(CN4CCN(C)CC4)cc32)sc1C(N)=O)c1ccccc1C(F)(F)F`, the Potency is 1.03 µM (active) in test [1] and 0.58 µM (active) in test [2].
`CC(C)(C)n1nc(Cc2cccc3ccccc23)c2c(N)ncnc21`: the results for the Potency in test [1] and in test [2] were 10.3 µM (active) and 13 µM (active), respectively.
